Compound activity (PubChem BioAssay)
A selection: hits, their analogues and other compounds. The true share with any hit is near 21%.
DRD3 agonist – agonists of human D3 dopamine receptor. D3R DiscoveRx beta-arrestin cells, luminescence, 90 min. AID 652048. max activation, %. P35462. 410,000 compounds, 0.58% hits; in the data active = max activation above about 30%
Target sequence (P35462 whole entry, looked up): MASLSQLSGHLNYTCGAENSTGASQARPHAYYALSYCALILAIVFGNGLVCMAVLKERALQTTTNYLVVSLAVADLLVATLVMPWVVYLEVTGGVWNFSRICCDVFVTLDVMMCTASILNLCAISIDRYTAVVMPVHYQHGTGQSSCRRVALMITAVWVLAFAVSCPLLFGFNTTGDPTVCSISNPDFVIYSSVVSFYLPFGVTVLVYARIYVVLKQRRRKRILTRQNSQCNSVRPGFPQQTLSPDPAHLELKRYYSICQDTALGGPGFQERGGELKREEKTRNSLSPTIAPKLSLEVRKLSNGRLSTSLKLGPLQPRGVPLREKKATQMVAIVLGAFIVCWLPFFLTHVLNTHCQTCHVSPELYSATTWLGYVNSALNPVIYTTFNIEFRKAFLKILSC
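Agonist-mode cell screen: cells plated at 1500/well and incubated overnight at 37 °C, then exposed to library compounds for 90 min at 37 °C. Detection reagent was added for 30–60 min at room temperature, and luminescence was read.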
DRD3 antagonist – antagonists of human D3 dopamine receptor. P35462. 360,000 compounds, 2.5% hits. max response, negative = inhibition, %. D3R cells, DiscoveRx beta-arrestin luminescence, antagonist mode; stronger effect = lower value. AID 652054; in the data active = max response below about -50%; inconclusive = no clear call, values can overlap the other calls
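Cells expressing the human receptor were seeded at 1500 cells/well, incubated overnight at 37 degrees C in 5% CO2, then exposed to library compounds with dopamine controls for 90 minutes at 37 degrees C before luminescent detection.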
ClpP mod – qHTS Assay for Activators of ClpP | ATP-dependent Clp protease proteolytic subunit (Bacillus subtilis (strain 168)), P80244 | purified B. subtilis ClpP, FRET peptide cleavage, 20 min | Potency, µM (series often up to 57.5 µM) | 340,000 compounds, 1.9% hits | AID 651965, 2013; active = well fitted falling curve with a large enough effect; inconclusive = small, poorly fitted or top-dose-only effect; inactive = no such curve, though single readings can be large or run the other way; note: the source files actives as falling curves though it sought activators and does not explain the sign; nearly all actives have a fitted effect of over 65% in size
Target sequence (P80244 whole entry, looked up): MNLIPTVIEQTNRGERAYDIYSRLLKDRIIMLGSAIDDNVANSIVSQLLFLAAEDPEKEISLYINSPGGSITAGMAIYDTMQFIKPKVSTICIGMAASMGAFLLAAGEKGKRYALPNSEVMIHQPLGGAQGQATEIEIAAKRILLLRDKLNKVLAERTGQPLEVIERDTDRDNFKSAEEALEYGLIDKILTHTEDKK
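ClpP 10 microg/mL final, pH 8 Tris/KCl buffer with BSA, glycerol, Tween-20; compound pinned in; FRET-FV substrate; RT 20 min; Ex320/Em430; ΔFRET vs ADEP 5.8 microM, DMSO, no enzyme.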
DT40 TDP1 CPT – DT40-hTDP1 cell growth loss with CPT | AID 686979 | Potency, µM (highest dose often 46.2 µM), usual class: inhibitors | 420,000 compounds, 12% hits | chicken DT40 Tdp1-/-;hTDP1 cells + 20 nM CPT, ATP luminescence, 48 h; note: nearly all actives have a fitted effect of over 55% in size
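Cell growth measured by CellTiter-Glo luminescence after a minimum 48 h, 37 C compound exposure with 20 nM CPT in Tdp1-knockout DT40 cells stably expressing hTDP1, seeded 400/well; qHTS titration format.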
DT40 TDP1 no CPT – qHTS for Inhibitors of human tyrosyl-DNA phosphodiesterase 1 (TDP1): qHTS in cells in absence of CPT. Potency, µM (doses to about 46.2 µM), most hits filed as inhibitors. AID 686978, 2013. 420,000 compounds, 15% hits. DT40 Tdp1-/- hTDP1 cells, no CPT, ATP luminescence, 48 h; note: nearly all actives have a fitted effect of over 55% in size
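DT40 Tdp1-/-;hTDP1 cells, no CPT (DMSO vehicle only), 400 cells/well; compounds pin-transferred; ≥48 hr, 37 °C; CellTiter-Glo 30 min RT dark, luminescence read.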
IL1B secr inh – blocks inflammasome-driven IL-1 beta release; THP-1 LPS/ATP IL-1B secretion, AlphaLISA, 16 h; stronger effect = lower value; 360,000 compounds, 4.7% hits; activity change, % at 57.5 µM; AID 743279; in the data active = activity change below about -50%; inconclusive = mostly about -30% to -49%
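Secreted IL-1B measured by AlphaLISA bead assay after 16 h compound exposure of THP-1 cells; compounds (final up to 57.5 uM) added 1 h before LPS (250 ng/mL) and ATP (1.25 mM) stimulation; lower signal means less secretion.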
Hits are given with their value; - = inactive; ? = inconclusive; . = not tested or not shown. Unless noted, calls come from the whole dose curve; as a rule, active = well fitted inhibition curve with a large enough effect; inconclusive = small, poorly fitted or top-dose-only effect; inactive = flat fitted curve, though single readings scatter.

SMILES | DRD3 agonist | DRD3 antagonist | ClpP mod | DT40 TDP1 CPT | DT40 TDP1 no CPT | IL1B secr inh
CCOC(=O)CS(=O)(=O)c1nc(-c2ccc(F)cc2)cc(C(F)(F)F)n1 | - | -64 | 22µM | 0.52µM | 0.82µM | -119
CCc1ccc(NC(=O)c2sc3nc(C)c(Cl)c(C)c3c2NC(=O)c2ccccc2OC)cc1 | - | . | - | . | . | .
CCS(=O)(=O)Nc1cc2c3c(c1)CCC(=O)N3CCC2 | - | - | - | - | - | -
O=c1cc(-c2ccco2)oc2ccccc12 | - | - | . | ? | - | ?
COc1cc(C(=S)N2CCCC2)ccc1OS(=O)(=O)c1ccc(NC(C)=O)cc1 | - | - | - | 15µM | ? | -
CCCc1[nH]nc2c1C(c1ccsc1)C(C#N)=C(N)O2 (stereo unspecified) | - | - | . | 16.4µM | ? | -228.2
CCCCNC(=O)Cn1c(SCc2cccc(F)c2)nc2ccncc21 | . | . | - | ? | ? | .
CCOc1ccc(NC(=O)Cn2nnc(-c3ccccc3F)n2)cc1 | - | - | - | 21µM | ? | -
CCOc1ccc(/C=N/NC(=O)c2cc3c(OC)cc(OC)c(OC)c3[nH]2)cc1 | - | - | - | ? | ? | -
O=[N+]([O-])c1cc(Cl)ccc1Sc1ccccn1 | - | - | . | - | - | -
Cc1nnc(C)c2c(C)n(-c3ccccc3N)c(C)c12 | - | - | - | 21µM | ? | -
Cc1ccc(OCc2nc3ccccc3n2C(C)C(=O)Nc2c(C)cccc2C)cc1 (stereo unspecified) | - | - | - | ? | 18µM | -
O=c1[nH]nc(-c2ccc(F)cc2)cc1-c1ccccc1 | - | ? | . | ? | - | -72
CCOc1[nH]c(/N=C/c2ccccc2)c(C#N)c1C#N | . | . | - | 6.3µM | - | .
Cc1ccc(NC(=O)CCNS(=O)(=O)c2ccc3c(c2)CCN3C(=O)C2CC2)c(Cl)c1 | - | . | - | 5.17µM | 4.11µM | .
O=C(COC(=O)c1ccc(C(F)(F)F)cc1)Nc1cccc(S(=O)(=O)NC2=NCCCCC2)c1 | - | - | - | - | - | -
COc1ccc(C(NC(=O)C2CCN(CCCOc3ccccc3)CC2)c2ccccn2)cc1 (stereo unspecified) | - | -110 | - | - | - | -
O=c1[nH]c(CN2CCN(c3ccccc3)CC2)nc2scc(-c3ccccc3)c12 | 108 | - | ? | 13µM | 5.2µM | -
CC(C)CC(NC(=O)c1ccc(Cl)cc1)C(=O)OCc1cc([N+](=O)[O-])cc2c1OCOC2 (stereo unspecified) | - | - | 22µM | - | - | -
CCCOc1cc(C)c(S(=O)(=O)NCc2cccs2)cc1C | - | - | - | ? | ? | -
COC(=O)COc1ccc(Oc2nc(NC(C)(C)C)nc(N3CCOCC3)n2)nn1 | - | . | - | - | - | .
Cc1ccc(SCCNC(=O)c2ccc(C)c(S(=O)(=O)Nc3ccccc3C)c2)cc1 | - | - | - | ? | 22µM | -67
CCn1c2ccccc2c2nnc(SCCN3CCOCC3)nc21 | - | - | - | - | ? | -
Cc1ccc(NC(=O)c2ccc(Cl)c(S(=O)(=O)N3CCc4ccccc43)c2)nc1 | - | - | . | ? | 26µM | -
COc1ccc2c(Cl)cc(NC(=O)Nc3c(C)cccc3C)nc2c1 | - | - | - | 13µM | 18µM | -
SMILES | DRD3 agonist | DRD3 antagonist | ClpP mod | DT40 TDP1 CPT | DT40 TDP1 no CPT | IL1B secr inh
Cc1csc(NC(=O)C2CCN(S(=O)(=O)c3cccs3)CC2)n1 | - | - | - | ? | - | -
COc1cccc(Cn2nnc(C(=O)Nc3cc(C)ccc3OC)c2N)c1 | - | - | - | 26µM | - | -
O=C(NC(NC(=S)Nc1ccccc1O)C(Cl)(Cl)Cl)c1ccco1 (stereo unspecified) | - | - | - | ? | 18µM | -
CCc1c(C)sc(NC(=O)c2ccoc2C)c1C(N)=O | - | - | - | ? | ? | -56.2
C[C@@]12CCC3[C@@](CCC4[C@@]3(C)CCC[C@@]4(C)C(=O)Nc3ccc(Cl)cc3)(CC1=O)C2 (stereo partly specified) | - | - | - | ? | ? | -
C=CCNCC(=O)N1N=C(c2ccc3ccccc3c2)CC1c1ccc(OC)cc1 (stereo unspecified) | - | - | . | 8.2µM | 13µM | -
CCc1ccc(-c2cn3c(n2)sc2cc(C(=O)NCC(C)c4ccccc4)ccc23)cc1 (stereo unspecified) | - | . | ? | ? | - | .
COc1ccc(CO[C@@H]2O[C@H](CO)[C@@H](O)[C@H](O)[C@H]2NC(C)=O)cc1OC | - | -52 | - | - | - | -
COc1ccc(CN2CCNC(=O)C2CC(=O)NCCc2nc(C)c(C)s2)cc1C (stereo unspecified) | - | - | - | - | - | -
Fc1ccc(NC(=S)SCc2ccc3c(c2)OCO3)cc1F | - | - | - | ? | 18µM | -
CC1CCCN(C(=O)c2ccc3c(=O)n(C4CCCC4)c(=S)[nH]c3c2)C1 (stereo unspecified) | - | - | - | 21µM | ? | -
CCOC(=O)C1(CCOc2ccccc2)CCN(Cc2cccn2-c2ncccn2)CC1 | - | - | . | ? | ? | -
CC(C)C(C)NC(=O)CN1C(=O)NC(C)(c2ccc3ccccc3c2)C1=O (stereo unspecified) | - | - | . | - | - | -
O=C(CCC1CCN(C(=O)C2CC=CCC2)CC1)Nc1ccccc1 (stereo unspecified) | - | - | - | ? | 21µM | -
COc1cccc(CNS(=O)(=O)c2cc3c4c(c2)CCN4C(=O)CC3)c1 | - | -72 | - | - | - | -
O=C(NC1CCCC1)C1C(c2ccccc2)=Nc2ccccc2N1C(=O)c1cc(Cl)cc(Cl)c1 (stereo unspecified) | - | - | - | 18µM | 29µM | -
Cc1ccccc1CNC(=O)CCSCc1cnn(-c2ccccc2)c1-n1cccc1 | - | . | - | ? | 16µM | .
COc1cccc(NC(=O)CCC2CCN(C(=O)C(OC)c3ccccc3)CC2)c1 (stereo unspecified) | - | - | - | 16µM | 21µM | -
COc1ccc(NC(=O)CSc2nnc(-c3ccc(F)cc3)o2)cn1 | - | - | - | - | - | -
Cc1cc(NC(=O)CSc2nc(C)c(C)n2CC(C)C)no1 | - | - | . | - | ? | -
OC(c1ccco1)c1nc(-c2ccc(F)c(Cl)c2)cs1 (stereo unspecified) | - | - | - | ? | - | -
CC(/C=N/NC(=O)c1cc(C(C)(C)C)[nH]n1)=C\c1ccccc1 | - | -54 | - | ? | 23µM | -
